# About 960 (1.5%) of roughly 66,000 compounds showed an effect of 50% or more. The sample holds strong results, similar compounds and a random draw of the others, so the mix is not that of the screen.
# Tested on: Trypanosoma brucei
# Assay: Trypanosoma brucei 72 hour study
# Assay type: functional, organism-based
# Set-up: scale not given: in the data most compounds retested in dose-response had high values
compound,measurement,setting,value
O=C(NCc1cccnc1)N1CCC2(CC(=O)N(c3ccsc3)C2)C1.O=C(O)C(F)(F)F (stereo not drawn),Percent Effect,"30.3 µM, […]",-73.27%
Cc1ccsc1-c1cccc(-c2ccn(CC3CCNC3)n2)c1 (stereo not drawn),Percent Effect,"30 µM, 30.03 µM",33.01%
N[C@@H]1CCC[C@@H](Oc2ccc(F)cc2Oc2cccc(F)c2)[C@@H]1O,Percent Effect,"30.3 µM, […]",3.71%
CN[C@@H]1CCC[C@@H](Oc2ccccc2Oc2ccc(C)cc2)[C@@H]1O,Percent Effect,"30.3 µM, […]",101%
Cc1cc(C)nc(N2CC[C@H](Oc3ccccc3F)[C@@H](O)CC2)n1,Percent Effect,"30.3 µM, […]",-2.702%
Cc1ccc(Oc2cc(F)ccc2O[C@@H]2CCC[C@@H](N)[C@H]2O)cc1,Percent Effect,"30.3 µM, […]",100.7%
CN(C(=O)c1ccon1)[C@@H]1CCC[C@@H](Oc2ccccc2)[C@@H]1O,Percent Effect,"30.3 µM, […]",-27.68%
N[C@@H]1CCC[C@@H](Oc2ccc(F)cc2Oc2ccccc2)[C@@H]1O,Percent Effect,"30.3 µM, […]",101.1%
Cc1noc(C)c1C(=O)N[C@@H]1CC[C@@H](Oc2ccccc2)[C@@H]1O,Percent Effect,"30.3 µM, […]",-4.467%
Cc1noc(C)c1C(=O)N[C@@H]1CCC[C@@H](Oc2ccccc2)[C@@H]1O,Percent Effect,"30.3 µM, […]",5.859%
CNCc1cc(F)ccc1Oc1ccc(F)cc1,Percent Effect,"30.3 µM, […]",-17.97%
Cc1ccc(N2CC[C@H]3O[C@@H](C(=O)N4CCCCO4)CC[C@H]32)nn1.O=C(O)C(F)(F)F,Percent Effect,"30.3 µM, […]",-38.73%
Cc1cc(C(=O)N2CCc3nnc(N)cc3C2)c(C)n1-c1ccccc1,Percent Effect,10 µM,-23.32%
same,Percent Effect,"30.3 µM, […]",-29.37%
Cc1ccoc1-c1nnc(CN2CCn3c(C)nnc3C2)o1,Percent Effect,10 µM,-13.57%
same,Percent Effect,"30.3 µM, […]",-3.504%
CN(C)c1cc(C2CCCN(S(=O)(=O)c3cn[nH]c3)C2)ccn1 (stereo not drawn),Percent Effect,"30.3 µM, […]",-2.52%
Cc1cccc(CNc2cc(C3CCCNC3)ccn2)n1.Cl (stereo not drawn),Percent Effect,"30.3 µM, […]",3.917%
CCC1CN(C)c2ccccc2CN1C(=O)Nc1ccccc1OC (stereo not drawn),Percent Effect,"30.3 µM, […]",42.13%
CC(c1cccnc1)N(C)Cc1cc(O)c2cc(F)ccc2n1 (stereo not drawn),Percent Effect,"30 µM, 30.03 µM",-16.14%
Br.Cn1cc(CN2CCC(c3cc(COc4cccc(Cl)c4)[nH]n3)C2)cn1 (stereo not drawn),Percent Effect,"30.3 µM, […]",49.27%
O=C(O)C(F)(F)F.O=C(c1ccoc1)N1C[C@@H]2OCCN(c3ncccn3)[C@@H]2C1,Percent Effect,"30.3 µM, […]",-8.279%
Cc1cccc2[nH]c(-c3cn(C4CCNCC4)nn3)nc12,Percent Effect,"30 µM, 30.03 µM",-21.72%
Cc1c(C)c(C)c2[nH]c(-c3cn(C4CCNCC4)nn3)nc2c1C,Percent Effect,"30 µM, 30.03 µM",91.25%
Cc1ccc2[nH]c(-c3cn(C4CCNCC4)nn3)nc2c1C,Percent Effect,"30 µM, 30.03 µM",-22.65%
O=C(NCC1CC1)C1CCC2(CCN(C(=O)c3cccnc3)CC2)O1.O=C(O)C(F)(F)F (stereo not drawn),Percent Effect,"30.3 µM, […]",-34.45%
O=C([C@H]1C[C@@H]2CN(c3ncc(F)cn3)C[C@H]1O2)N1CCCC1,Percent Effect,"30.3 µM, […]",-1.674%
Cc1cc(Nc2cnccn2)cc(C2CCCNC2)n1 (stereo not drawn),Percent Effect,"30.3 µM, […]",-9.252%
Cc1cccc(Cc2cc(C)nc(C3CCCNC3)c2)c1 (stereo not drawn),Percent Effect,"30.3 µM, […]",100.3%
Cc1cc(Cc2ccccc2F)cc(C2CCCNC2)n1 (stereo not drawn),Percent Effect,"30.3 µM, […]",18.5%
Cc1cc(Cc2cccc(C(F)(F)F)c2)cc(C2CCCNC2)n1 (stereo not drawn),Percent Effect,"30.3 µM, […]",99.88%
Cc1cc(Cc2ccc(F)cc2)cc(C2CCCNC2)n1 (stereo not drawn),Percent Effect,"30.3 µM, […]",51.54%
Cc1nc(C2CCCNC2)cc(N(C)CCc2ccccc2)n1 (stereo not drawn),Percent Effect,"30.3 µM, […]",33.93%
Cc1nc(NC2CCCCC2)cc(C2CCCNC2)n1.Cl (stereo not drawn),Percent Effect,"30.3 µM, […]",43.9%
Cc1cc(Cc2ccccc2C)cc(C2CCCNC2)n1 (stereo not drawn),Percent Effect,"30.3 µM, […]",49.51%
Cc1cc(Cc2ccccc2)cc(C2CCCNC2)n1 (stereo not drawn),Percent Effect,"30.3 µM, […]",2.708%
CN1CC(=O)N(c2cnn(C)c2)CC12CCN(Cc1cccs1)C2.O=C(O)C(F)(F)F.O=C(O)C(F)(F)F (stereo not drawn),Percent Effect,"30 µM, 30.03 µM",-5.896%
Cc1nc(CN2C(=O)CCC23CCN(Cc2ccccn2)CC3)cs1.O=C(O)C(F)(F)F.O=C(O)C(F)(F)F,Percent Effect,"30.3 µM, […]",-6.926%
COCCN1C(=O)C[C@H]2[C@H]1CCN2Cc1ccc(OC)cc1.O=C(O)C(F)(F)F,Percent Effect,"30 µM, 30.03 µM",-19.5%
CC(C)CN1CCC(NC(=O)c2ccc(Cl)cc2Cl)CC1,Percent Effect,"30 µM, 30.03 µM",-12.53%
Cc1ncc(CNCCO)c2cc(C(=O)c3ccc(Br)cc3)oc12.Cl,Percent Effect,"30 µM, 30.03 µM",-4.371%
CCOCC1CN(CCOCc2ccccc2)Cc2c1cnn2C (stereo not drawn),Percent Effect,"30.3 µM, […]",-79.88%
CCOCC1CN(CCc2ccccc2)Cc2c1cnn2C (stereo not drawn),Percent Effect,"30.3 µM, […]",62.26%
COCC1CN(CCc2ccc(OC)c(OC)c2)Cc2c1cnn2C (stereo not drawn),Percent Effect,"30.3 µM, […]",-2.73%
O=C(O)C(F)(F)F.O=C1N(CC2CCCC2)CCC12CCN(c1ncc(F)cn1)CC2,Percent Effect,"30.3 µM, […]",-27.57%
Fc1ccccc1Sc1ccccc1CNC1=NCCN1.I,Percent Effect,"30 µM, 30.03 µM",6.107%
Cn1cccc1C(=O)N1C[C@@H]2C[C@@H](c3nc(C4CC4)cs3)O[C@@H]2C1.O=C(O)C(F)(F)F,Percent Effect,"30 µM, 30.03 µM",-16.96%
CC1CCCN(CCNC(=O)c2ccn(-c3cccc(F)c3)n2)C1 (stereo not drawn),Percent Effect,"30.3 µM, […]",1.994%
same,Percent Effect,"10 mM, 10 mM as filed; unlikely as a test dose",11.39%
COc1ccc(-n2ccc(C(=O)NCCN3CCC(C)CC3)n2)cc1,Percent Effect,"30.3 µM, […]",26.29%
same,Percent Effect,"10 mM, 10 mM as filed; unlikely as a test dose",24.76%
CC1CCCN(CCNC(=O)c2ccn(-c3ccc(F)cc3)n2)C1 (stereo not drawn),Percent Effect,"30.3 µM, […]",63.43%
same,Percent Effect,"10 mM, 10 mM as filed; unlikely as a test dose",1.661%
COc1ccc(-n2ccc(C(=O)NCCN3CCCCCC3)n2)cc1,Percent Effect,"30.3 µM, […]",53.03%
same,Percent Effect,"10 mM, 10 mM as filed; unlikely as a test dose",-44.94%
COc1ccc(-n2ccc(C(=O)NCCN3CCCCC3)n2)cc1,Percent Effect,"30.3 µM, […]",-2.952%
same,Percent Effect,"10 mM, 10 mM as filed; unlikely as a test dose",-24.45%
CC1CCCN(CCNC(=O)c2ccn(-c3ccccc3)n2)C1 (stereo not drawn),Percent Effect,"30 µM, 30.03 µM",26.82%
CCCn1[nH]cc/c1=N\C(=O)CN1CCc2cnc(C(C)C)nc2C1,Percent Effect,10 µM,-28.74%
CCc1ocnc1C(=O)N1CCOC(c2nc(C)n[nH]2)C1 (stereo not drawn),Percent Effect,10 µM,-27.2%
same,Percent Effect,"30.3 µM, […]",-13.47%
Cc1ccc(CN2Cc3nnn(C)c3C(COCc3ccccc3)C2)s1.O=C(O)C(F)(F)F (stereo not drawn),Percent Effect,"30.3 µM, […]",-18.47%
Cn1cc(-c2ncc3c(c2C(=O)O)CCN(CC2CC2)C3)cn1.O=C(O)C(F)(F)F.O=C(O)C(F)(F)F,Percent Effect,"30.3 µM, […]",-26.37%
COCCC1(CNC(=O)Nc2ccnc(C)c2)CCCC1,Percent Effect,"30 µM, 30.03 µM",5.014%
CN(C)c1ncc(I)c(C2CCCN2C)n1.Cl (stereo not drawn),Percent Effect,"30.3 µM, […]",-5.31%
CCc1cnc(CN(C)C2CCN(CCn3cc(C#N)cn3)C2)o1 (stereo not drawn),Percent Effect,"30.3 µM, […]",-0.7137%
Cl.Cn1nc(C2CCN(C(=O)Cc3ccsc3)CC2)c2cccnc21,Percent Effect,"30.3 µM, […]",16.05%
Cc1ccc(C)c(CS(=O)(=O)CC(=O)Nc2ccc(F)cc2F)c1,Percent Effect,"30.3 µM, […]",17.81%
Cc1ccc(C)c(CS(=O)(=O)CC(=O)NC(C)c2ccc(F)cc2F)c1 (stereo not drawn),Percent Effect,"30.3 µM, […]",56.23%
CCS(=O)(=O)CC(=O)NC(C)c1ccc(F)cc1F (stereo not drawn),Percent Effect,"30.3 µM, […]",-61.88%
CCC[C@@H]1CN(C(=O)c2cc3ccccc3s2)C[C@H]1NS(C)(=O)=O,Percent Effect,"30.3 µM, […]",55.32%
CCC[C@@H]1CN(C(=O)c2cnc3ccccc3c2)C[C@H]1NS(C)(=O)=O,Percent Effect,"30.3 µM, […]",-86.77%
CS(=O)(=O)NC1CCN(C(=O)c2cc3ccccc3s2)C1 (stereo not drawn),Percent Effect,"30.3 µM, […]",-42.34%
CNc1ncc2c(n1)CN(c1cccc(OC)c1)C2=O,Percent Effect,"30.3 µM, […]",5.042%
O=C(CN1C(=O)CCC1=O)NCCc1nc(C2CC2)cc(C(F)(F)F)n1,Percent Effect,"30 µM, 30.03 µM",-18.17%
Clc1ccc(C2(CNC3=NCCN3)CCCCC2)cc1.I,Percent Effect,"30 µM, 30.03 µM",18.91%
CC(C)C(C)N(Cc1ccccn1)Cc1ccco1 (stereo not drawn),Percent Effect,"30 µM, 30.03 µM",-27.64%
CCc1ccc(CN(Cc2ccco2)C(C)C(C)C)nc1 (stereo not drawn),Percent Effect,"30 µM, 30.03 µM",-19.36%
CC(C)C(C)N(Cc1cnc2ccccc2n1)Cc1ccco1 (stereo not drawn),Percent Effect,"30 µM, 30.03 µM",81.63%
CCc1c(C)nc(N)nc1N1CCCC(c2nc(CCOC)no2)C1 (stereo not drawn),Percent Effect,"30 µM, 30.03 µM",-46.14%
C[C@@H]1CN(Cc2cccc(F)c2)C[C@]12CCN(Cc1cccnc1)C2=O.O=C(O)C(F)(F)F.O=C(O)C(F)(F)F,Percent Effect,"30.3 µM, […]",-74.2%
CCc1nnc2n1CCN(Cc1ncc(-c3ccc(Cl)cc3)o1)C2,Percent Effect,"30.3 µM, […]",-0.05411%
Cc1cc(C[C@@H]2CCC[C@H]2NCc2ccccc2C)on1.O=C(O)CC(O)(CC(=O)O)C(=O)O,Percent Effect,"30.3 µM, […]",-2.54%
CCCOc1ccccc1CN[C@@H]1CCC[C@H]1Cc1cc(C)no1.O=C(O)CC(O)(CC(=O)O)C(=O)O,Percent Effect,"30.3 µM, […]",97.97%
Cc1cc(C[C@@H]2CCC[C@H]2NCc2ccccc2F)on1.O=C(O)CC(O)(CC(=O)O)C(=O)O,Percent Effect,"30.3 µM, […]",34.89%
NC(=O)Cn1cc(NC(=O)NCCN2CCc3ccccc3C2)cn1,Percent Effect,10 µM,-24.97%
O=C(NC[C@H]1CCCC[C@H]1O)c1ccc2nc(-c3ccco3)[nH]c2c1,Percent Effect,"30.3 µM, […]",17.46%
same,Percent Effect,"10 mM, 10 mM as filed; unlikely as a test dose",-68.89%
O=C(NC[C@H]1CCCC[C@H]1O)c1cccc2[nH]c(-c3cccs3)nc12,Percent Effect,"30.3 µM, […]",101.4%
same,Percent Effect,"10 mM, 10 mM as filed; unlikely as a test dose",77.67%
O=C(NC[C@H]1CCCC[C@H]1O)c1cccc2[nH]c(-c3ccco3)nc12,Percent Effect,"30.3 µM, […]",13.65%
same,Percent Effect,"10 mM, 10 mM as filed; unlikely as a test dose",-65.92%
Cc1ccc(CN2C[C@@H](OCc3csc(C)n3)[C@H]3COC[C@H]32)s1.O=C(O)C(F)(F)F,Percent Effect,"30 µM, 30.03 µM",-8.753%
COc1ccc(CNC2CCc3ncnn3C2)cc1OCC1CC1 (stereo not drawn),Percent Effect,"30 µM, 30.03 µM",-28.92%
Cc1occc1-c1nc(NC2CCCC2)ncc1-c1ccccn1,Percent Effect,"30.3 µM, […]",66.93%
Cc1cc(-c2cnc(NC3CCCC3)nc2-c2ccoc2C)on1,Percent Effect,"30.3 µM, […]",30.38%
Cc1cc(-c2cnc(NC3CCCC3)nc2-c2ccc(C)o2)on1,Percent Effect,"30.3 µM, […]",59.7%
Cc1cc(-c2cnc(NC3CCCC3)nc2-c2ccco2)on1,Percent Effect,"30.3 µM, […]",60.69%
Cc1cc(-c2cnc(NC3CCCCC3)nc2-c2ccco2)on1,Percent Effect,"30.3 µM, […]",43.12%
Cc1cc(-c2cnc(NC3CCCC3)nc2-c2ccoc2)on1,Percent Effect,"30.3 µM, […]",19.37%
Cc1cc(-c2cnc(NC3CC3)nc2-c2ccc(C)o2)on1,Percent Effect,"30 µM, 30.03 µM",25.68%
Cc1cc(-c2cnc(NC3CC3)nc2-c2ccoc2C)on1,Percent Effect,"30.3 µM, […]",6.625%
Cc1cc(-c2cnc(NC3CC3)nc2-c2ccco2)on1,Percent Effect,"30.3 µM, […]",20.38%

# From ChEMBL document CHEMBL3988442, “University of Dundee, Small-Polar-MMV Screening Library” (2021)
